Source: ChEMBL document CHEMBL3988442, “University of Dundee, Small-Polar-MMV Screening Library” (2021)
The campaign covered roughly 48,000 compounds. About 13,000 (27%) showed an effect of 50% or more. This is one part of the list.

These compounds were tested on Wolbachia pipientis (assay: Anti-Wolbachia Cell-Based Screen). Conditions: 5 µM.
Format: functional
Parameters: scale not given: in the data most compounds retested in dose-response had high values
`CSCc1nc(CNC(=O)C2CCCN(CC(N)=O)C2)cs1` (configuration not stated) was tested, and the “Percent Effect” value was -6.144%.
With `O=C(c1ccc(Cl)cc1)N1CCC2(CC1)C(=O)Nc1ccccc12` the “Percent Effect” value was 0.2295%.
`CN(Cc1ccc(C(=O)O)cc1)C(=O)c1sccc1OC(F)F` was tested, and the “Percent Effect” value was 7.137%.
In the case of `CCOc1cc2c(cc1CN1CCC3(CCCNC3=O)C1)CCC2` (configuration not stated), the “Percent Effect” value is reported as 106.5%.
For `Cc1nc(N2CCCC2)nc(C)c1NS(=O)(=O)c1ccccc1F`, the “Percent Effect” value was -5.726%.
`COc1cccc(N2CCN(C(=O)C(O)c3ccccc3Cl)CC2=O)c1` (configuration not stated) was tested, and the “Percent Effect” value was 0.2128%.
`Cc1ccc(CN(C)C(=O)CNC(=O)N2CCc3ccccc3C2)o1` was tested, and the “Percent Effect” value was 79.51%.
`COCCCNC(=O)Nc1ccc(OCc2noc(C3CC3)n2)cc1` was tested, and the “Percent Effect” value was 4.086%.
For `O=C(NC1CC(=O)N(C2CC2)C1)c1ccc(Cl)s1` (configuration not stated), the “Percent Effect” value was -7.498%.
`CC(C)N1CCC(Nc2ccn(C)n2)C1=O` (configuration not stated) was tested, and the “Percent Effect” value was -18.51%.
`CC(C)c1ncc(S(C)(=O)=O)c(C2CCCNC2)n1` (configuration not stated) was tested, and the “Percent Effect” value was 16.25%.
In the case of `CCc1noc(CNc2c(F)cccc2-n2cccn2)n1`, the “Percent Effect” value is reported as -15.19%.
With `CN(CCCO)Cc1cc(Cl)ccc1OCC(O)CN1CCCCCC1` (configuration not stated) the “Percent Effect” value was 86.94%.
In the case of `CN(C)CC(=O)N1CCc2sc(C(=O)N3CCOCC3)cc21`, the “Percent Effect” value is reported as 66.53%.
For `O=C(O)C(F)(F)F.O=C(O)C(F)(F)F.c1cncc(CN2CCc3ncnc(C4CC4)c3CC2)c1`, the “Percent Effect” value was 8.838%.
In the case of `Cc1cc(=O)n2nc(Oc3ccc(F)c(F)c3)sc2n1`, the “Percent Effect” value is reported as 78.71%.
For `CC(C)(C)c1ncc(C(=O)NCCNC(=O)c2ccccc2)s1`, the “Percent Effect” value was 3.571%.
For `CCn1ncc(CN2CCN(C(=O)Cn3cc(Br)c(C)n3)CC2)c1C`, the “Percent Effect” value was 124.7%.
In the case of `CN1CCC(c2nccnc2Nc2cnccn2)CC1`, the “Percent Effect” value is reported as 94.48%.
In the case of `Cc1ccc(Oc2ncccc2C(=O)N(C)CCCN(C)C)c(C)c1`, the “Percent Effect” value is reported as 137.8%.
In the case of `O=C(c1ccno1)N1CC2(CCC(C(=O)N3CCCC3)O2)C1` (configuration not stated), the “Percent Effect” value is reported as 1.973%.
For `Cc1cc(C(=O)O)cc(S(=O)(=O)Nc2ccc3c(c2)OCO3)c1C`, the “Percent Effect” value was 13.44%.
With `Cc1cccc(C(C)CNS(=O)(=O)CCCC#N)c1` (configuration not stated) the “Percent Effect” value was 5.748%.
`CCN(CC(=O)NCc1nc(C2CC2)no1)Cc1ccc(Cl)cc1` was tested, and the “Percent Effect” value was 3.966%.
`CC(C)Cc1cc(CC2(NCc3ccco3)COC2)no1` was tested, and the “Percent Effect” value was -14.13%.
For `CC(C)c1nc(CN(C)C2CCN(Cc3nnc(C4CC4)o3)C2)no1` (configuration not stated), the “Percent Effect” value was 123.9%.
For `O=C(O)C(F)(F)F.O=C1CCCC2(CCN(C(=O)c3ccccn3)CC2)N1`, the “Percent Effect” value was 4.079%.
`CC(C)n1cc(CN2CCCN(C(=O)c3cc(Cl)c[nH]3)CC2)cn1` was tested, and the “Percent Effect” value was 1.101%.
With `COCCN(C)CC(=O)N1C[C@H]2CC[C@@H]1CN(C(=O)c1ccncc1)C2` the “Percent Effect” value was 3.629%.
In the case of `CC(C)SCC(=O)N1Cc2cnc(-c3ccccc3)nc2C1`, the “Percent Effect” value is reported as 3.989%.
With `Cn1ncc(NC(=O)c2noc3c2CCCC3)c1C(N)=O` the “Percent Effect” value was 112.2%.
With `CCN1CCOC(CNCc2ccccc2OCc2ccccn2)C1` (configuration not stated) the “Percent Effect” value was 9.704%.
`CC1(Cc2ccccn2)NCCc2[nH]cnc21` (configuration not stated) was tested, and the “Percent Effect” value was 15.49%.
For `COc1ccnc(C(=O)N2CCCC(c3noc(C)n3)C2)c1` (configuration not stated), the “Percent Effect” value was -1.667%.
In the case of `CN(CCCc1cc(-c2cccc(F)c2)n[nH]1)C(=O)Cn1cncn1`, the “Percent Effect” value is reported as -5.082%.
For `NC(=O)C(NC(=O)COCCc1ccccc1)c1ccccc1F` (configuration not stated), the “Percent Effect” value was -15.69%.
With `COc1ccc(F)c(-c2cc(C)nc(N)n2)c1` the “Percent Effect” value was -7.785%.
`Cc1nc(-c2ccccc2)sc1CNC1CCc2ncnn2C1` (configuration not stated) was tested, and the “Percent Effect” value was 88.63%.
For `Cc1cccc2cc(C(=O)N3CCN(S(=O)(=O)N(C)C)CC3)n(C)c12`, the “Percent Effect” value was -7.336%.
In the case of `CC(C)n1nc(CN2CCCC2=O)c2c1CN(C(=O)c1ccno1)C2`, the “Percent Effect” value is reported as 92.04%.
With `CC(=O)NC1CCCN(C(=O)Nc2nnc(C(C)C)s2)C1` (configuration not stated) the “Percent Effect” value was -25.39%.
With `CS(=O)(=O)N1C[C@H]2CNC[C@@]2(C(=O)NCCCc2ccccc2)C1` the “Percent Effect” value was 15.21%.
With `COC1CCN(C(=O)CCc2c(C)nc3ccnn3c2C)CC1` the “Percent Effect” value was 2.453%.
With `CNC(=O)N1CCc2cc(C(=O)NCC3CC3)c(NC(C)C)nc2CC1` the “Percent Effect” value was 0.2326%.
For `COc1cc(C)c2c(c1C)C[C@H]([C@H](C)C(=O)O)CC2`, the “Percent Effect” value was -11.67%.
`CN1CC(=O)N(c2cccc(F)c2)CC12CCN(Cc1nccs1)C2.O=C(O)C(F)(F)F.O=C(O)C(F)(F)F` (configuration not stated) was tested, and the “Percent Effect” value was -3.054%.
For `O=C(c1cccs1)N1CC[C@@H]2[C@H]1CCC(=O)N2c1ccccc1`, the “Percent Effect” value was 4.251%.
`CN(Cc1cccs1)C(=O)c1ccc(N2CCOCC2)c(F)c1` was tested, and the “Percent Effect” value was -5.296%.
In the case of `CSc1ccc(CN2CCCC3(CNC(=O)c4ccccc4O3)C2)cc1` (configuration not stated), the “Percent Effect” value is reported as 103.9%.
`Cc1cc(CN(C2CC2)C(C)C(C)C)no1` (configuration not stated) was tested, and the “Percent Effect” value was 5.492%.
`C[C@]1(O)CCN(Cc2nccs2)C[C@@H]1Oc1cccc(F)c1` was tested, and the “Percent Effect” value was 121.8%.
With `CO[C@@H]1CCN(C2CCOCC2)C[C@@H]1Cc1ccccc1.O=C(O)C(F)(F)F` the “Percent Effect” value was -11.13%.
With `CN(C)CCCNC(=O)CNC(=O)N1CCc2c([nH]c3ccccc23)C1` the “Percent Effect” value was 22.94%.
With `c1cc(-c2nnc([C@H]3CCN(C4CCCCC4)C3)o2)ccn1` the “Percent Effect” value was -11.18%.
In the case of `Cc1nc(CCNC2CCN(Cc3ccccc3)C2)sc1C` (configuration not stated), the “Percent Effect” value is reported as -12.11%.
With `Cn1nccc1NCc1cc2cc(F)ccc2o1` the “Percent Effect” value was 98.61%.
With `Cc1nccn1[C@@H]1CC[C@@H](NC(=O)Cn2c(C)nc3ccccc32)[C@H]1O` the “Percent Effect” value was 99.52%.
`CC(=O)Nc1nc(CN2CCCCC2Cn2cncn2)cs1` (configuration not stated) was tested, and the “Percent Effect” value was 101%.
For `CN1CCN(C(=O)CCc2ccccc2)Cc2cccnc21.O=C(O)C(F)(F)F`, the “Percent Effect” value was -4.699%.
For `O=C(c1ccsc1)N1C[C@@H](CN2CCCC2)[C@@H](CO)C1`, the “Percent Effect” value was 20.63%.
In the case of `Clc1cccc(-c2nc(CNC3CCc4ncnn4C3)co2)c1` (configuration not stated), the “Percent Effect” value is reported as 112.7%.
With `Cn1cnc(S(=O)(=O)N2CCN(CC3CC3)c3ncccc3C2)c1.O=C(O)C(F)(F)F.O=C(O)C(F)(F)F` the “Percent Effect” value was -19.75%.
`CC(=O)Nc1ccc(OCc2noc(C(=O)N3CCCCC3)n2)cc1` was tested, and the “Percent Effect” value was 122.5%.
For `CCN(Cc1ccc2c(c1)OCO2)S(=O)(=O)N(C)C(C)C`, the “Percent Effect” value was 112.9%.
In the case of `COCCC1CN(Cc2cn(CCC(N)=O)c3ccccc23)CCO1` (configuration not stated), the “Percent Effect” value is reported as -2.901%.
In the case of `Cn1ccc(C(=O)Nc2nc(-c3ccc(Cl)cc3)n[nH]2)cc1=O`, the “Percent Effect” value is reported as 5.787%.
In the case of `O=C([C@H]1C[C@@H]2CN(c3ncc(F)cn3)C[C@H]1O2)N1CCOCC1`, the “Percent Effect” value is reported as 99.35%.
For `CC1(c2ccccc2)CCC(=O)N(CCN2CCCOC2=O)C1` (configuration not stated), the “Percent Effect” value was -2.659%.
With `COCCN1CC(C(=O)NCc2ccnc(-n3cccn3)c2)CC1=O` (configuration not stated) the “Percent Effect” value was -1.182%.
In the case of `CCOc1ccnc(N2CCCN(c3nc(CC)ns3)CC2)n1`, the “Percent Effect” value is reported as 2.862%.
In the case of `Cc1cc(S(=O)(=O)NCC(C)(C)N)c(F)cc1F.Cl`, the “Percent Effect” value is reported as 106.9%.
With `O=C(NCCO)c1coc(Cn2cnc3ccccc32)n1` the “Percent Effect” value was -7.13%.
`CC(C)c1ncc(CN2C[C@@H](CN3CCC(O)CC3)[C@@H](CO)C2)cn1` was tested, and the “Percent Effect” value was -17.14%.
`CC(=O)Nc1nc(C(=O)Nc2ccc(N3CCCCC3)nc2)cs1` was tested, and the “Percent Effect” value was 7.498%.
In the case of `O=C(O)c1ccnc(-c2ccnc(COc3cccc(F)c3)n2)c1`, the “Percent Effect” value is reported as -102.4%.
With `CCC(C(=O)NCc1noc(Cc2cccs2)n1)n1cccn1` (configuration not stated) the “Percent Effect” value was -1.383%.
In the case of `CN(Cc1cccnc1)CC1CN(C(N)=O)Cc2nccn2C1` (configuration not stated), the “Percent Effect” value is reported as -13.65%.
For `O=C(Nc1cccc2ccccc12)N1CCC(N2CCSCC2)CC1`, the “Percent Effect” value was -0.7759%.
`Cc1ccccc1OC1CCN(CC(=O)Nc2cn(C)nc2C)CC1` was tested, and the “Percent Effect” value was 143.3%.
For `Cc1nc(C2CCCNC2)cc(N(C)CCc2cn[nH]c2)n1` (configuration not stated), the “Percent Effect” value was 4.214%.
With `CN(CC(=O)N1CCCC1c1noc(C2CC2)n1)S(C)(=O)=O` (configuration not stated) the “Percent Effect” value was -4.579%.
`Cc1cc(-c2cnn(CCNC(=O)c3snnc3C)c2C2CC2)on1` was tested, and the “Percent Effect” value was 141.4%.
With `CC(C)CN(Cc1nc2c(cnn2C)c(=O)[nH]1)C(C)C` the “Percent Effect” value was -8.165%.
With `O=C1NC2(CCN(C(=O)Cc3ccsc3)CC2)CC1c1ccccc1` (configuration not stated) the “Percent Effect” value was 6.926%.
In the case of `CN1Cc2cc(F)ccc2N(CC(C)(C)O)CCC1=O`, the “Percent Effect” value is reported as 116.8%.
`O=C(C1CCCCC1)N1C[C@@H]2CCN(c3cnccn3)C[C@@H]2C1.O=C(O)C(F)(F)F` was tested, and the “Percent Effect” value was 86.55%.
With `Cc1cnn(CC2CN(Cc3ccc(C(N)=O)cc3)CCO2)c1` (configuration not stated) the “Percent Effect” value was 85.4%.
`O=C1CC(N(C(=O)c2ccc3[nH]c4c(c3c2)CCCC4)C2CC2)C(=O)N1` (configuration not stated) was tested, and the “Percent Effect” value was 7.465%.
`COCCN1CCC(CNC(=O)C2(c3cccc(C)c3)CC2)C1` (configuration not stated) was tested, and the “Percent Effect” value was 112.6%.
`O=C(NCC1CCOC1)c1cc(-c2ccc(Cl)cc2)n[nH]1` (configuration not stated) was tested, and the “Percent Effect” value was -17.32%.
In the case of `C=Cn1cc(CN2CCc3nc(-c4cccnc4)nc(O)c3C2)c(C)n1`, the “Percent Effect” value is reported as 93.89%.
With `Cc1cccc(C)c1OCCNC(=O)NC(C)c1nncn1C` (configuration not stated) the “Percent Effect” value was 5.116%.
For `OC(COCc1ccccc1Cl)CN1CC(n2cccn2)C1` (configuration not stated), the “Percent Effect” value was -11.39%.
`Cc1nc(C2CCCN(C(=O)C3=NN(C(C)C)C(=O)CC3)C2)no1` (configuration not stated) was tested, and the “Percent Effect” value was -5.623%.
With `CC(C)(C)OC(=O)N1CCC[C@H](NCC2CCOCC2)C1` the “Percent Effect” value was -10.59%.
In the case of `Cc1ccc(C(=O)N2CCN(c3ncnc4nc(N)ccc34)CC2)o1`, the “Percent Effect” value is reported as -4.077%.
With `O=C(O)C(F)(F)F.O=C(O)C(F)(F)F.c1cncc(COCc2nnc3n2CCN(Cc2ccsc2)C3)c1` the “Percent Effect” value was -0.7002%.
For `Cn1ccc(CN2CCCC2c2ccc3c(c2)OCCCO3)cc1=O` (configuration not stated), the “Percent Effect” value was 3.687%.
With `COc1c(CNCc2ccc(N3CCOCC3)nc2)c(C)nn1C` the “Percent Effect” value was -5.256%.
With `CNC(=O)C1Cn2ccnc2C2(CCN(C(=O)CC3CCCC3)CC2)O1.O=C(O)C(F)(F)F` (configuration not stated) the “Percent Effect” value was -0.06928%.
For `Cc1ccc(F)c(NCC(C)(C)S(C)(=O)=O)c1`, the “Percent Effect” value was -3.079%.
With `Cc1nc(COCc2nc3c(o2)CN(C(=O)c2ccoc2)C3)cs1` the “Percent Effect” value was 0.193%.
`COCCc1noc(CN2CCN(CC(O)c3ccccc3)CC2)n1` (configuration not stated) was tested, and the “Percent Effect” value was 5.305%.
In the case of `COc1cccc(CCC2CCCN(C(=O)C3=NN(C)C(=O)CC3)C2)c1` (configuration not stated), the “Percent Effect” value is reported as 3.443%.
`O=C(CCc1cccnc1)N1CCCC(n2cncn2)C1` (configuration not stated) was tested, and the “Percent Effect” value was -7.114%.
For `CCC1=N[C@@]2(CC[C@@H]3CN(C(=O)NCC(C)C)C[C@@H]32)C(=O)N1CC(C)C`, the “Percent Effect” value was -11.82%.
For `O=C(Cn1cccc2oc(=O)nc1-2)NCC1Cc2ccccc2O1` (configuration not stated), the “Percent Effect” value was -3.762%.
